# Source: the supplement of paper PMC6411743
# ± gives the standard deviation of the averaged measurements. The full data set covers some 6,200 targets. This sample favours those with the largest changes.
# Legend:
# Assay in all cases: NP40-soluble protein abundance relative to vehicle (solubility fold change) (ratio); higher = more soluble protein in presence of AMP-PNP
# D6R9V8|Q9UKY7 = biological target: T1, D6R9V8|Q9UKY7 (UniProt Q9UKY7)
# T1 sequence (whole entry): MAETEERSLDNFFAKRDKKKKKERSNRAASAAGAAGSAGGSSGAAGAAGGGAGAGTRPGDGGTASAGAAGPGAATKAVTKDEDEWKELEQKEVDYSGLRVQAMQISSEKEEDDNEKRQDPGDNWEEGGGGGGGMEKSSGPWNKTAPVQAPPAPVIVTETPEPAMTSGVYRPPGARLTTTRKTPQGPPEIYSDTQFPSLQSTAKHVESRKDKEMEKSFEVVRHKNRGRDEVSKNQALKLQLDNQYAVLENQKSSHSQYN
# Method in brief: (§1)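 Jurkat crude lysate prepared with a Dounce homogeniser was treated at eight concentrations spanning 0.1 to 10 mM, 10 min at room temperature then 3 min at 37 °C. Solubilisation with 0.8% NP40 and benzonase and ultracentrifugation preceded TMT labelling of the supernatant for LC-MS/MS. Fold change against the detergent-processed vehicle was determined per replicate from vsn-normalised intensities, across three independent experiments.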
# E9PNW4|E9PR17|P13987 = biological target: T2, E9PNW4|E9PR17|P13987 (UniProt P13987)
# T2 sequence (whole entry): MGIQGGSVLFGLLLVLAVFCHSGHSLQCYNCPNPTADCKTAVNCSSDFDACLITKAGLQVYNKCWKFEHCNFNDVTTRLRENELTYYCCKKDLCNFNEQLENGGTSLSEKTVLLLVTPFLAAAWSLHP
# Method in brief: as §1
# UniProt O43861|O43861-2 = biological target: T3, UniProt O43861|O43861-2
# T3 sequence (whole entry): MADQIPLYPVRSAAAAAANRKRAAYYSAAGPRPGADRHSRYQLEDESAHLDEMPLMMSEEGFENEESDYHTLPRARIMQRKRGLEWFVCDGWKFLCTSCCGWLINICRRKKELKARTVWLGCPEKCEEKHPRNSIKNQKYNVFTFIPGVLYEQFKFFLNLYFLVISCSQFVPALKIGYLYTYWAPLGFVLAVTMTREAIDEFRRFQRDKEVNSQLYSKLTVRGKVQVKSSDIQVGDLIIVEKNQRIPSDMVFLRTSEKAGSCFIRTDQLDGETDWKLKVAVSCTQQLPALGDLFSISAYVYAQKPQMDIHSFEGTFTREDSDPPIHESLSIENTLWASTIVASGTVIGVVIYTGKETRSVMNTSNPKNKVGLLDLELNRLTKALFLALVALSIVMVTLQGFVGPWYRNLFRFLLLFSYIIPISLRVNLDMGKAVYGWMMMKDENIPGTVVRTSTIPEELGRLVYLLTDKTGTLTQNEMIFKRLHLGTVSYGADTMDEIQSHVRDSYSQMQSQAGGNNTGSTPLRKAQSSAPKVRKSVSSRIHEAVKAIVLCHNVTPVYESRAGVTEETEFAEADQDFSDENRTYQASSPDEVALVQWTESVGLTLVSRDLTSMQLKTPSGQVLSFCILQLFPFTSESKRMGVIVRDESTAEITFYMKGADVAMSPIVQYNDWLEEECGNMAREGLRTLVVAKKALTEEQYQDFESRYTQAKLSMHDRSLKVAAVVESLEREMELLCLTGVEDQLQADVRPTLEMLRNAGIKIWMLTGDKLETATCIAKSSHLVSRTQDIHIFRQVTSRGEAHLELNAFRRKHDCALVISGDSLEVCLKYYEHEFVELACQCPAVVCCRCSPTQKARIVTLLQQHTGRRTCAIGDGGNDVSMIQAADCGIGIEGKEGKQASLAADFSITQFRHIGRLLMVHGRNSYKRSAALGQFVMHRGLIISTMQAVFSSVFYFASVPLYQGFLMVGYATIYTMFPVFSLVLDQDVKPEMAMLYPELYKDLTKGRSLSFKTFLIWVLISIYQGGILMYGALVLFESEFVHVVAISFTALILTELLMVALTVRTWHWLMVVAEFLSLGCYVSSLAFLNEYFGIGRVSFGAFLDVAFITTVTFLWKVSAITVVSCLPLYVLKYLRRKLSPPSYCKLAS
# Method in brief: as §1
# ZW10 = biological target: T4, ZW10 (UniProt O43264)
# T4 sequence (whole entry): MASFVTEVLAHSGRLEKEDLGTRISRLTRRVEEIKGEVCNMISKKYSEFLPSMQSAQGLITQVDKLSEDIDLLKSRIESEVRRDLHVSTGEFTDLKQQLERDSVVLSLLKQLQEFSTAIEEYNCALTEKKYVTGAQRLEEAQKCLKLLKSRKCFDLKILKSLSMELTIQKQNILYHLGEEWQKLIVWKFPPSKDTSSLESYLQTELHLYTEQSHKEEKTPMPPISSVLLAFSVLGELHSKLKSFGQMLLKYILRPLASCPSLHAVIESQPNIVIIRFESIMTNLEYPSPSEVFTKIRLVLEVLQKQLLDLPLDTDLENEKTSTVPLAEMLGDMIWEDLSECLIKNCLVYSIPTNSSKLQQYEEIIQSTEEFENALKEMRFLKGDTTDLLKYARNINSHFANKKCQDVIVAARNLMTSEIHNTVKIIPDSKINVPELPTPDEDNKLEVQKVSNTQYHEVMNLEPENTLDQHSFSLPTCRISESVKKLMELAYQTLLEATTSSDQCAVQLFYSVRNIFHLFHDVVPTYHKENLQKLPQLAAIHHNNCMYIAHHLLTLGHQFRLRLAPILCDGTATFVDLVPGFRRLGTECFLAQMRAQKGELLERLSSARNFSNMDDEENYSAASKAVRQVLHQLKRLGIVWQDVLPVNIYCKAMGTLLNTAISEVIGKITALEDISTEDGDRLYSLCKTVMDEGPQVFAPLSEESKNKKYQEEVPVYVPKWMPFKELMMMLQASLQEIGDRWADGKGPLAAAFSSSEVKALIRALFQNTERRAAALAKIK
# Method in brief: as §1
compound,measurement,setting,value
Nc1ncnc2c1ncn2[C@@H]1O[C@H](COP(=O)(O)OP(=O)(O)NP(=O)(O)O)[C@@H](O)[C@H]1O [adenylyl imidodiphosphate],NP40-soluble protein abundance,D6R9V8|Q9UKY7; concentration: 1mM,1.03 ± 0.021
same,NP40-soluble protein abundance,D6R9V8|Q9UKY7; concentration: 2mM,1.09 ± 0.089
same,NP40-soluble protein abundance,D6R9V8|Q9UKY7; concentration: 4mM,1.03 ± 0.034
same,NP40-soluble protein abundance,D6R9V8|Q9UKY7; concentration: 6mM,1.04 ± 0.034
same,NP40-soluble protein abundance,D6R9V8|Q9UKY7; concentration: 8mM,0.993 ± 0.028
same,NP40-soluble protein abundance,D6R9V8|Q9UKY7; concentration: 10mM,1.05 ± 0.07
same,NP40-soluble protein abundance,E9PNW4|E9PR17|P13987; concentration: 1mM,1.05 ± 0.053
same,NP40-soluble protein abundance,E9PNW4|E9PR17|P13987; concentration: 2mM,1.11 ± 0.13
same,NP40-soluble protein abundance,E9PNW4|E9PR17|P13987; concentration: 4mM,1.03 ± 0.049
same,NP40-soluble protein abundance,E9PNW4|E9PR17|P13987; concentration: 6mM,1.07 ± 0.051
same,NP40-soluble protein abundance,E9PNW4|E9PR17|P13987; concentration: 8mM,1.1 ± 0.015
same,NP40-soluble protein abundance,E9PNW4|E9PR17|P13987; concentration: 10mM,1.06 ± 0.03
same,NP40-soluble protein abundance,UniProt O43861|O43861-2; concentration: 1mM,1.01 ± 0.022
same,NP40-soluble protein abundance,UniProt O43861|O43861-2; concentration: 2mM,1 ± 0.012
same,NP40-soluble protein abundance,UniProt O43861|O43861-2; concentration: 4mM,1.01 ± 0.025
same,NP40-soluble protein abundance,UniProt O43861|O43861-2; concentration: 6mM,0.986 ± 0.013
same,NP40-soluble protein abundance,UniProt O43861|O43861-2; concentration: 8mM,1 ± 0.041
same,NP40-soluble protein abundance,UniProt O43861|O43861-2; concentration: 10mM,1.024 ± 0.0049
same,NP40-soluble protein abundance,ZW10; concentration: 1mM,0.994 ± 0.031
same,NP40-soluble protein abundance,ZW10; concentration: 2mM,0.974 ± 0.043
same,NP40-soluble protein abundance,ZW10; concentration: 4mM,0.977 ± 0.047
same,NP40-soluble protein abundance,ZW10; concentration: 6mM,0.936 ± 0.064
same,NP40-soluble protein abundance,ZW10; concentration: 8mM,0.919 ± 0.081
same,NP40-soluble protein abundance,ZW10; concentration: 10mM,0.941 ± 0.07
